{"source": "PubChem BioAssay AID624405", "about": "(Broad Institute, 2012)", "note": "Screen size: about 1,900 compounds; about 250 (13%) were called active. Inconclusive results (about 4%) are left out.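 Rule for the calls: active = fitted curve reaches 40% rescue activity at or below the top valid dose, in every test run; inconclusive = test runs disagree, some active and some inactive; inactive = every run misses the threshold or moves the wrong way.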 Only a sample is shown. A call without a number means that no potency is given here. Potency and affinity values are given separately."}
{"test": "rescue of simvastatin-induced ATP loss – cell-based, C2C12 myotubes, ATP luminescence, cherry pick, dose response (AID 624405);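 note: myotubes are challenged with simvastatin at 10 µM to lower ATP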", "conditions": "48 h, scaled: DMSO wells 0, geranylgeraniol wells 100; series mostly up to 19.5 µM"}
{"smiles": "Cc1cccc(NC(=O)C2CCCN(S(=O)(=O)c3cccc4nsnc34)C2)n1", "note": "(stereo not given)", "outcome": "inactive"}
{"smiles": "CN(C(=O)c1ccc(NC(=O)Cc2ccc(NC(=O)C3CCN(C(=O)CCc4ccccc4)CC3)cc2)cc1)C1CC1", "outcome": "inactive"}
{"smiles": "CCCc1cc(Nc2c(C)n(C)n(-c3ccccc3)c2=O)n2c(nc3ccccc32)c1C#N", "outcome": "inactive"}
{"smiles": "Cc1ccc(S(=O)(=O)Nc2cccc3c2O[C@@H](CN(C)Cc2ccc(C(F)(F)F)cc2)[C@H](C)CN([C@H](C)CO)C3=O)cc1", "outcome": "inactive"}
{"smiles": "C[C@@H]1CCCCO[C@@H](CN(C)S(=O)(=O)c2ccc(Cl)cc2)[C@H](C)CN([C@H](C)CO)C(=O)c2cc(NS(C)(=O)=O)ccc2O1", "outcome": "inactive"}
{"smiles": "O=C(Nc1ccc(NC(=O)c2ccco2)nc1)c1ccccn1", "outcome": "inactive"}
{"smiles": "COc1ccc(NC(=O)Nc2ccc3c(c2)C(=O)N([C@@H](C)CO)C[C@@H](C)[C@H](CN(C)Cc2ccc(C(F)(F)F)cc2)OCCCC[C@H](C)O3)cc1", "outcome": "inactive"}
{"smiles": "O=C(NCC12CC3CC(CC(C3)C1)C2)c1nn2c(c1Cl)NC(c1ccco1)CC2C(F)(F)F", "note": "(stereo not given)", "outcome": "inactive"}
{"smiles": "COc1ccc(NC(=O)Nc2ccc3c(c2)C(=O)N([C@H](C)CO)C[C@H](C)[C@@H](CN(C)Cc2ccc(C(F)(F)F)cc2)OCCCC[C@@H](C)O3)cc1", "outcome": "inactive"}
{"smiles": "COc1ccc(NC(=O)N(C)C[C@H]2Oc3c(NC(=O)Nc4cccc5ccccc45)cccc3C(=O)N([C@H](C)CO)C[C@H]2C)cc1", "outcome": "inactive"}
{"smiles": "Cc1noc(C)c1S(=O)(=O)N(C)C[C@H]1Oc2ccc(NC(=O)Nc3cccc4ccccc34)cc2CC(=O)N([C@H](C)CO)C[C@@H]1C", "outcome": "inactive"}
{"smiles": "COc1ccccc1N1CCN(Cc2nc3ccsc3c(=O)[nH]2)CC1", "outcome": "inactive"}
{"smiles": "CN1CCN(C2=Cc3ccccc3Sc3cc(F)ccc32)CC1", "outcome": "inactive"}
{"smiles": "Cc1noc(C)c1S(=O)(=O)Nc1ccc2c(c1)CC(=O)N([C@@H](C)CO)C[C@@H](C)[C@H](CN(C)Cc1ccc(-c3ccccc3)cc1)O2", "outcome": "inactive"}
{"smiles": "Cc1noc(C)c1S(=O)(=O)Nc1ccc2c(c1)CC(=O)N([C@H](C)CO)C[C@@H](C)[C@@H](CN(C)Cc1ccc(C(F)(F)F)cc1)O2", "outcome": "inactive"}
{"smiles": "Cc1noc(C)c1S(=O)(=O)Nc1ccc2c(c1)CC(=O)N([C@H](C)CO)C[C@@H](C)[C@@H](CN(C)Cc1ccc(Cl)c(Cl)c1)O2", "outcome": "inactive"}
{"smiles": "Cc1noc(C)c1S(=O)(=O)Nc1ccc2c(c1)CC(=O)N([C@H](C)CO)C[C@@H](C)[C@H](CN(C)Cc1ccc(Cl)c(Cl)c1)O2", "outcome": "inactive"}
{"smiles": "Cc1noc(C)c1S(=O)(=O)Nc1ccc2c(c1)CC(=O)N([C@H](C)CO)C[C@H](C)[C@@H](CN(C)Cc1ccc(Cl)c(Cl)c1)O2", "outcome": "inactive"}
{"smiles": "Cc1noc(C)c1S(=O)(=O)Nc1ccc2c(c1)CC(=O)N([C@@H](C)CO)C[C@H](C)[C@@H](CN(C)Cc1ccc(Cl)c(Cl)c1)O2", "outcome": "inactive"}
{"smiles": "C/C=C/c1ccc2c(c1)O[C@@H](CN(C)C(=O)NC1CCCCC1)[C@@H](C)CN([C@@H](C)CO)S2(=O)=O", "outcome": "inactive"}
{"smiles": "O=C(O)CC(c1ccccc1)n1cccc1", "note": "(stereo not given)", "outcome": "inactive"}
{"smiles": "O=C(CN1CCN(C(=O)c2ccco2)CC1)Nc1cc(C(F)(F)F)ccc1Cl", "outcome": "inactive"}
{"smiles": "COc1ccc(NC(=O)Nc2ccc3c(c2)C(=O)N([C@H](C)CO)C[C@H](C)[C@H](CN(C)Cc2ccc(C(F)(F)F)cc2)OCCCC[C@@H](C)O3)cc1", "outcome": "inactive"}
{"smiles": "CCn1ncc(Br)c1C(=O)Nc1cc(C(=O)OC)ccc1C(=O)OC", "outcome": "inactive"}
{"smiles": "O=C(C[C@H]1CC[C@H]2[C@@H](COC[C@H](O)CN2Cc2ccc(Oc3ccccc3)cc2)O1)N1CCCCC1", "outcome": "inactive"}
{"smiles": "O=C(C[C@@H]1CC[C@@H]2[C@H](COC[C@H](O)CN2Cc2ccc(C(F)(F)F)cc2)O1)NCCc1ccccc1", "outcome": "inactive"}
{"smiles": "O=C(C[C@@H]1CC[C@H]2[C@@H](COC[C@@H](O)CN2Cc2ccc(Oc3ccccc3)cc2)O1)Nc1nccs1", "outcome": "inactive"}
{"smiles": "O=C(C[C@H]1CC[C@H]2[C@@H](COC[C@@H](O)CN2Cc2ccc(Oc3ccccc3)cc2)O1)N1CCCCC1", "outcome": "inactive"}
{"smiles": "CC(C)NC(=O)Nc1cccc2c1O[C@H](CN(C)Cc1ccc(-c3ccccc3)cc1)[C@@H](C)CN([C@@H](C)CO)C2=O", "outcome": "inactive"}
{"smiles": "Cc1ccc(S(=O)(=O)NCCN=C(CN2CCCC2)NS(=O)(=O)c2ccc(C)cc2)cc1", "outcome": "inactive"}
{"smiles": "CC(=O)OC1CC(n2ccc(NC(=O)c3ccccc3)nc2=O)OC1CO", "note": "(stereo not given)", "outcome": "inactive"}
{"smiles": "COc1ccc2oc(=O)cc(CN3CCN(Cc4ccc(OC)c(OC)c4OC)CC3)c2c1", "outcome": "inactive"}
{"smiles": "C[C@@H]1CN([C@@H](C)CO)C(=O)Cc2cc(N(C)C)ccc2O[C@H]1CN(C)Cc1ccc2c(c1)OCO2", "outcome": "inactive"}
{"smiles": "O=c1c2ccccc2ncn1Cc1nc2ccccc2s1", "outcome": "inactive"}
{"smiles": "COc1ccc(Cc2nc(C(=O)Nc3ccc(OC)cc3)cs2)cc1", "outcome": "inactive"}
{"smiles": "C[C@@H]1CCCCO[C@@H](CN(C)C(=O)Nc2cccc3ccccc23)[C@@H](C)CN([C@@H](C)CO)C(=O)c2cc(NS(=O)(=O)c3ccc(Cl)cc3)ccc2O1", "outcome": "inactive"}
{"smiles": "COc1cccc(C#Cc2ccc3c(c2)O[C@H](CN(C)C(=O)c2ccccn2)[C@H](C)CN([C@H](C)CO)S3(=O)=O)c1", "outcome": "inactive"}
{"smiles": "Cc1ccc(S(=O)(=O)N(C)c2ccc(C(=O)O)cc2)cc1", "outcome": "inactive"}
{"smiles": "CCC1(C)Cc2c(sc3nc(NN)n(C)c(=O)c23)CO1", "note": "(stereo not given)", "outcome": "inactive"}
{"smiles": "C[C@H]1CN([C@@H](C)CO)C(=O)c2cc(C3=CCCCC3)cnc2O[C@H]1CN(C)Cc1ccccc1F", "outcome": "inactive"}
{"smiles": "C[C@@H]1CN([C@@H](C)CO)C(=O)c2cc(C#CC3CCCCC3)cnc2O[C@H]1CN(C)S(=O)(=O)c1ccc(F)cc1", "outcome": "inactive"}
{"smiles": "C[C@H]1CN([C@@H](C)CO)C(=O)Cc2cc(NC(=O)CCCCCC(=O)Nc3ccccc3N)ccc2O[C@@H]1CN(C)Cc1ccc(Oc2ccccc2)cc1", "outcome": "inactive"}
{"smiles": "C[C@@H]1CN([C@H](C)CO)C(=O)Cc2cc(NC(=O)CCCCCC(=O)Nc3ccccc3N)ccc2O[C@H]1CN(C)Cc1ccc(Oc2ccccc2)cc1", "outcome": "inactive"}
{"smiles": "O=C(c1ccco1)N(Cc1ccco1)c1ccc(O)cc1", "outcome": "inactive"}
{"smiles": "C[C@H]1CCCCO[C@H](CN(C)S(=O)(=O)c2ccc(Cl)cc2)[C@@H](C)CN([C@@H](C)CO)C(=O)c2cc(NS(C)(=O)=O)ccc2O1", "outcome": "inactive"}
{"smiles": "COCCNC(=O)CSc1nc2ccccc2c2nc(C)nn12", "outcome": "inactive"}
{"smiles": "C[C@H](CO)N1C[C@H](C)[C@@H](CN(C)Cc2ccc(-c3ccccc3)cc2)Oc2ccc(NC(=O)Cn3cnnn3)cc2CC1=O", "outcome": "inactive"}
{"smiles": "C[C@@H]1CN([C@@H](C)CO)C(=O)c2cc(C#Cc3ccc(F)cc3)cnc2O[C@H]1CN(C)C(=O)c1ccccc1F", "outcome": "inactive"}
{"smiles": "COc1ccc(S(=O)(=O)Nc2ccc3c(c2)C(=O)N([C@H](C)CO)C[C@H](C)[C@H](CN(C)Cc2ccc(Cl)c(Cl)c2)OCCCC[C@@H](C)O3)cc1", "outcome": "inactive"}
{"smiles": "CN1C(=O)c2cc(NC(=O)c3cscn3)ccc2OC[C@H]2O[C@H](CC(=O)NCc3ccc(Cl)c(Cl)c3)CC[C@H]21", "outcome": "inactive"}
{"smiles": "COc1ccc(S(=O)(=O)Nc2ccc3c(c2)CC(=O)N([C@H](C)CO)C[C@@H](C)[C@H](CN(C)Cc2ccc(Cl)c(Cl)c2)O3)cc1", "outcome": "inactive"}
{"smiles": "CC(C)(Oc1ccc(Cl)cc1)C(=O)NCc1ccco1", "outcome": "inactive"}
{"smiles": "CN1CCN(c2ccc(NC(=S)NC(=O)c3cccc4c(Br)cccc34)cc2)CC1", "outcome": "inactive"}
{"smiles": "C[C@@H]1CCCCO[C@@H](CN(C)C(=O)Nc2ccc(C(F)(F)F)cc2)[C@H](C)CN([C@@H](C)CO)C(=O)c2cc(NC(=O)c3ccccc3)ccc2O1", "outcome": "inactive"}
{"smiles": "Cc1ccc(S(=O)(=O)N(C)C[C@H]2Oc3ccc(NC(=O)Cc4ccccc4)cc3CC(=O)N([C@@H](C)CO)C[C@@H]2C)cc1", "outcome": "inactive"}
{"smiles": "C[C@@H]1CCCCO[C@H](CN(C)S(=O)(=O)c2ccc(Cl)cc2)[C@@H](C)CN([C@@H](C)CO)C(=O)c2cc(NS(C)(=O)=O)ccc2O1", "outcome": "inactive"}
{"smiles": "COc1ccc(C(=O)c2ccc(OC)cc2O)c(O)c1", "outcome": "inactive"}
{"smiles": "C[C@H]1CN([C@@H](C)CO)C(=O)Cc2cc(NC(=O)CCCCCC(=O)Nc3ccccc3N)ccc2O[C@@H]1CN(C)Cc1ccc(C(F)(F)F)cc1", "outcome": "inactive"}
{"smiles": "C[C@H](CO)N1C[C@H](C)[C@H](CN(C)Cc2ccc(C(F)(F)F)cc2)Oc2ccc(NC(=O)CCCCCC(=O)Nc3ccccc3N)cc2CC1=O", "outcome": "inactive"}
{"smiles": "Cc1onc(-c2ccccc2)c1C(=O)OCC(=O)Nc1ccc2c(c1)OCO2", "outcome": "inactive"}
{"smiles": "Cc1ccc(NC(=O)C(=S)NCc2ccco2)cc1", "outcome": "inactive"}
{"smiles": "FC(F)(F)c1cccc(-c2nnc(-c3ccccc3)c(N3CCOCC3)n2)c1", "outcome": "inactive"}
{"smiles": "Cc1ccc(Nc2cc(=O)[nH]c(=O)[nH]2)c(C)c1", "outcome": "inactive"}
{"smiles": "COCC(=O)N1C[C@H]2[C@@H](c3ccccc31)[C@@H](CO)N2Cc1ccc(OC)cc1", "outcome": "inactive"}
{"smiles": "CCCNC(=O)N(C)C[C@@H]1Oc2cc(-c3ccccc3)ccc2S(=O)(=O)N([C@@H](C)CO)C[C@@H]1C", "outcome": "inactive"}
{"smiles": "CC(C)NC(=O)Nc1ccc2c(c1)C(=O)N([C@@H](C)CO)C[C@H](C)[C@H](CN(C)Cc1ccccc1)O2", "outcome": "inactive"}
{"smiles": "COc1ccc2cc(C(=O)O)n(CC(=O)c3ccccc3)c2c1", "outcome": "inactive"}
{"smiles": "COc1ccc(NC(=O)CSc2nnc(-c3ccccc3Cl)n2Cc2ccco2)c(OC)c1", "outcome": "inactive"}
{"smiles": "CCC(CC)C(=O)c1c[nH]c(C(=O)NCC2CCCO2)c1", "note": "(stereo not given)", "outcome": "inactive"}
{"smiles": "CN1C[C@H]2[C@@H](c3ccccc31)[C@H](CO)N2Cc1ccccc1", "outcome": "inactive"}
{"smiles": "O=C(c1ccc(F)cc1)N1CCC(N2CCCCCC2)CC1", "outcome": "inactive"}
{"smiles": "CC(C)c1ccc(NS(=O)(=O)c2ccc(-n3cccn3)cc2)cc1", "outcome": "inactive"}
{"smiles": "Cc1ccc(NS(=O)(=O)c2ccc(-n3cccn3)cc2)cc1Cl", "outcome": "inactive"}
{"smiles": "CCc1cccc(NS(=O)(=O)c2ccc(-n3cccn3)cc2)c1", "outcome": "inactive"}
{"smiles": "Cc1ccc(C)c(NS(=O)(=O)c2ccc(-n3cccn3)cc2)c1", "outcome": "inactive"}
